This is a sample that favours compounds with a hit; in the whole collection about 4.6% have one here.
HCV inhibitor = qHTS Assay for Inhibitors of Hepatitis C Virus (HCV); Huh7.5.1 HCVcc-Cre infection, luciferase reporter, 44 h; Potency, µM (titrated, usually from 41.8 µM), for the others: at the highest dose activity change, negative = inhibition, usual class: inhibitors; 340,000 compounds, 3.4% hits; active = well fitted inhibition curve with a large enough effect; inconclusive = small, poorly fitted or top-dose-only effect, or another doubt; inactive = no such curve, though single readings can be large or run the other way
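A cell-based infection assay in which seeded cells (1,000 per well) receive test compound after 4 h, are inoculated with HCVcc-Cre at approximately 0.5 moi, and are incubated 44 h before luminescence detection.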
MARV entry inh = qHTS for inhibitors of binding or entry into cells for Marburg Virus. Marburg virus pseudotyped entry inhibition, cell reporter. Potency, µM (doses to about 37.8 µM), inactives show at the highest dose activity change, negative = inhibition, hits mostly inhibitors. 300,000 compounds, 1.8% hits. AID 540276, 2011; calls by dose curve; tested in HEK293 cells
LASV entry inh = qHTS for Inhibitors of binding or entry into cells for Lassa Virus | Lassa virus pseudotype entry inhibition, cell reporter | Potency, µM (series often up to 37.9 µM), for inactives: top-dose activity change, negative = inhibition, most hits filed as inhibitors | 300,000 compounds, 1.2% hits | AID 540256, 2011; calls by dose curve; tested in HEK293 cells; note: nearly all actives have a fitted effect of over 50% in size
VACV mCherry inh = qHTS for Stage-Specific Inhibitors of Vaccinia Orthopoxvirus: mCherry Reporter Primary qHTS | 310,000 compounds, 0.63% hits | Vaccinia virus mCherry reporter infection, fluorescence | Potency, µM (doses to about 36.5 µM), for inactives: at the highest dose activity change, negative = inhibition, usual class: inhibitors | AID 720579, 2013; calls by dose curve; tested in A549 cells; note: nearly all actives have a fitted effect of over 35% in size
Vaccinia Venus = qHTS for Stage-Specific Inhibitors of Vaccinia Orthopoxvirus: Venus Reporter Primary qHTS; Vaccinia virus Venus reporter expression, fluorescence; Potency, µM (titrated, usually from 36.5 µM), for inactives: top-dose activity change, negative = inhibition, usual class: inhibitors; 330,000 compounds, 0.46% hits; AID 720580, 2013; calls by dose curve; tested in A549 cells; note: nearly all actives have a fitted effect of over 30% in size
Starred values were filed as active, the others as inactive; i = inactive; ? = inconclusive; nt = no result shown; [ ] = another dose, or the depositor's remark. % is set by controls: 0 for no effect and ±100 for the full control effect; potency is the fitted concentration of half-maximal effect.

SMILES	HCV inhibitor	MARV entry inh	LASV entry inh	VACV mCherry inh	Vaccinia Venus
COc1ccc(C(=O)NNC(=S)NC(=O)C(C)(C)C)cc1	?	?	?	4µM*	?
CCOC(=O)c1c(C)c(-c2ccccc2)n(CC(=O)NCCc2ccc(C)cc2)c1C	nt	0%[46.1 µM]	nt	1%	-3%
CC(=O)N(O)CCCCCNC(=O)CCC(=O)N(O)CCCCCNC(=O)CCC(=O)N(O)CCCCCN	14µM*	-45%	?	?	-20%
Cc1ccc(/C=C2\CCC(C3CCCC3)C2=O)cc1 (centres undefined)	12%	?	0%	-8%	-4%
COc1ccc(C=O)cc1COc1ccc([N+](=O)[O-])c(C)c1	3%	-23%[46.1 µM]	31%[46.1 µM]	-3%	-7%
C[C@@H](CSc1ccccc1)CN1CC[C@H](NC(=O)OCc2ccccc2)CCC1=O	11µM*	nt	nt	0%	?
CCOc1ccccc1NC(=O)C1CCCN(c2c(CC)c(C)nc3ncnn23)C1 (centres undefined)	13µM*	?	?	-9%	-13%
CCN(c1ccccc1)S(=O)(=O)c1nnc(NC(=O)c2ccccc2)s1	nt	nt	?	-8%	-12%
COC(=O)C1=C(C(=O)OC)[C@@H]2N(C)c3ccccc3[C@@]23C[C@@H](C(=O)OC)N(C(=O)NC(C)(C)C)C3=N1	nt	14%[14.2 µM]	?	nt	nt
CC(C)CN(C)c1ccc(/C=C2\C=Cc3ccccc32)cc1	nt	nt	nt	-29%	-28%
O=C(NN=C1C[C@@H](O)[C@H](O)[C@H]2[C@@H]3C(=O)N(Cc4ccc5c(c4)OCO5)C(=O)[C@@H]3CC[C@H]12)OCc1ccccc1	nt	-2%[14.2 µM]	?	nt	nt
CCC(=O)c1ccc(OCc2ccc(C(=O)c3ccccc3)cc2)cc1	?	?	5µM*	-1%	-6%
CCCCC(CC)CN=C(N)NC(N)=NCCCCCCN=C(N)NC(N)=NCC(CC)CCCC (centres undefined)	?	nt	nt	?	10µM*
CCOc1cc(C2c3c(-c4cc(C)ccc4O)n[nH]c3C(=O)N2CCCOC(C)C)ccc1O (centres undefined)	nt	?	?	-5%[7.34 µM]	-7%[7.34 µM]
COC(=O)C1=C(C)N(Cc2ccccc2)C(=S)NC1c1cccc(F)c1 (centres undefined)	nt	48%[14.2 µM]	nt	nt	nt
CCOc1ccc2nc3sc(C(=O)N4CCN(C)CC4)c(N)c3cc2c1	11µM*	-3%	23%	nt	nt
CCCCN(CCC(=O)O)c1ccc(/C=C/c2ccnc3ccccc23)cc1	nt	nt	nt	?	-8%
CCCC(=O)NC(c1ccccc1Cl)c1c(O)ccc2ccccc12 (centres undefined)	-22%	-8%	?	?	-30%
CCO[C@H]1OC(C(=O)O)=C[C@@H](c2ccc3c(c2)OCO3)[C@@H]1CCCO	2.5µM*	nt	nt	-12%	1%
Clc1ccc(-c2cc(-c3ccccc3)on2)cc1	?	nt	nt	i	-12%
Cc1ccc(NC(=O)C2CCN(S(=O)(=O)c3cc([N+](=O)[O-])ccc3Cl)CC2)nc1	5µM*	nt	nt	nt	nt
Cc1ccc(S(=O)(=O)N2CCCCC2)cc1NC(=O)Cn1ncc(Cl)c(Cl)c1=O	0.71µM*	nt	nt	nt	nt
CC(Nc1oc(-c2ccccc2)nc1C(C)(C)C)c1ccccc1 (centres undefined)	nt	-5%[14.2 µM]	?	nt	nt
Cc1cc(C(C)(C)C)cc(C)c1Cn1c2[n+](c3ccc(C(F)(F)F)cc31)CCCCC2	7.1µM*	?	13µM*	i	-6%
CN(C)c1ccc(C=C2C=Cc3ccccc32)cc1	-14%	-25%	6.3µM*	i	-17%
SMILES	HCV inhibitor	MARV entry inh	LASV entry inh	VACV mCherry inh	Vaccinia Venus
Cc1ccc(N2C(=O)c3ccccc3C2O)nc1 (centres undefined)	5%	2.1µM*	3.7µM*	nt	nt
COc1ccc(OC)c(-c2ccc(O)c(CN3CCc4c([nH]c5ccccc45)C3)c2)c1	nt	nt	nt	-9%	-7%
c1ccc(OCCOCCOc2ccccc2)cc1	1.1µM*	16%[46.1 µM]	2%[46.1 µM]	i	-4%
O=C(NC(Nc1nc2ccc([N+](=O)[O-])cc2s1)(C(F)(F)F)C(F)(F)F)c1ccccc1Cl	0.56µM*	?	1.6µM*	nt	nt
CC(NC(=O)C1CCN(S(=O)(=O)c2cc([N+](=O)[O-])ccc2Cl)CC1)c1ccccc1 (centres undefined)	1%	?	-20%[46.1 µM]	-21%	-27%
COc1ccccc1-c1oc2ccccc2c1-c1ccc2c(c1)OCO2	?	nt	nt	-4%	-10%
O=S(=O)(c1cccs1)N1CCN(c2ccc(O)cc2)CC1	?	?	?	4µM*	-21%
Cc1ccc(C)c(N2CCN(C(=O)c3cn(CC(C)C)c(=O)c4c3c3ccccc3n4C)CC2)c1	nt	-3%[46.1 µM]	?	-15%	-27%
COc1cccc(-c2csc(N3CCN(C(=S)NCC(C)C)CC3)n2)c1	?	?	-16%[46.1 µM]	-27%	-17%
COc1ccc(/C=C/C(=O)c2ccc3ccccc3c2O)cc1CN1CCOCC1	-20%	2%	19%	-10%	0%
Cc1cnc(C(=O)Nc2ccccc2-c2ccc(C)o2)cn1	7.9µM*	-3%	?	-13%	0%
N#Cc1c(-c2ccccc2)cc(-c2ccccc2)nc1SCC(O)CS(=O)(=O)Cc1ccc(Cl)cc1 (centres undefined)	nt	nt	-28%[46.1 µM]	-18%	-4%
COC(=O)[C@@H]1Cc2c([nH]c3ccccc23)C(C)(C)N1C(=O)CCl	1µM*	7.1µM*	7.9µM*	?	?
COc1cccc(CNC(=O)C2Cc3cc(S(=O)(=O)N4CCCCCC4)ccc3N2C(C)=O)c1 (centres undefined)	nt	nt	13%[46.1 µM]	-8%	0%
COc1ccc(CCCc2nnc(SCC(=O)N/N=C\c3ccc(O)c(OC)c3)o2)cc1C	?	?	?	nt	-30%
CCCCNCC(=O)Nc1sc(C)c(C)c1C(=O)OCC	11µM*	-15%	-2%	-5%	-1%
CCSc1nc(-c2ccc(Cl)cc2)nc2c1Cc1c(CO)cnc(C)c1O2	nt	nt	0%[46.1 µM]	-11%	-15%
CCOC(=O)c1sc(N(Cc2ccccc2)C(=O)CCl)nc1C	18µM*	?	18µM*	-21%	-12%
COc1ccc(-c2nnc(SCC(=O)c3ccc(NC(C)=O)cc3)o2)cc1OC	nt	nt	-17%[46.1 µM]	i	-7%
O=C1C=CC2(OCCCO2)C(Br)=C1CO	nt	-40%[14.2 µM]	nt	nt	nt
COc1cc(/C=C2/C=Cc3ccccc32)ccc1N(C)C	nt	nt	nt	-11%	-8%
O=C(Cn1ncc(Cl)c(Cl)c1=O)N1CCN(S(=O)(=O)c2ccc3ccccc3c2)CC1	5.6µM*	1.8µM*	?	?	?
O=C(CSc1ccc(-c2ccccn2)nn1)NCc1ccc(Cl)cc1	-2%	-17%[46.1 µM]	-30%[46.1 µM]	?	-16%

Screens: PubChem, National Center for Advancing Translational Sciences (NCATS)
